# Assay results reported in PubChem BioAssay AID624351 (Southern Research Specialized Biocontainment Screening …, 2012).
# In all, about 2,400 compounds went through this assay and about 1,400 (58%) were called active. The set was probably picked from earlier hits. Some of the results follow. Unmarked numbers belong to inactive results.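 How the source made its calls: active means inhibition of 30% or more at any tested dose; inconclusive means primary hits over the limit that were never retested; inactive means the rest.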
# Experiment: coupled detection enzyme interference, dose response, artefact control for MgcRacGAP inhibitor project, biochemical, coupled enzyme counter-screen (AID 624351);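 further: signal is the ADP detection kit reading of free GDP without any GAP enzyme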;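 on inhibition: 0% = median positive control wells and 100% = median negative control wells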
# Details: ADP Hunter coupled enzyme counter-screen, fluorescence, no MgcRacGAP; series mostly up to 80 µM; inhibition: at the top concentration
SMILES,IC50,inhibition [%]
CCC(=O)Nc1ccc(Nc2ccccc2)cc1,55.9 µM (active),–
COc1ccc(-c2ncc3ccccn23)cc1OC,–,-12.6
CC1(C)C2CCC(CN=C(N)CSS(=O)(=O)O)C1C2 (centres undefined),–,4.39
Cc1cc(NC(=O)c2sc3ccccc3c2O)no1,74.8 µM (active),–
Cc1ccc(C)c(OCC(O)CN2CCC(C)CC2)c1C (centres undefined),–,12.6
Oc1cc(Br)ccc1C=Nc1ccc(N2CCCCC2)cc1,4.33 µM (active),–
O=c1/c(=C/c2ccc(O)cc2)sc2n1CCCN=2,21.7 µM (active),–
Nc1ccc(OCc2ccco2)cc1,58.6 µM (active),–
Cc1[nH]nc(-c2ccc(O)cc2O)c1Oc1ccccc1,34.3 µM (active),–
O=C(Nc1ccc(C2=NCCN2)cc1)c1ccc(C(=O)Nc2ccc(C3=NCCN3)cc2)c(Cl)c1,–,6.39
CC/C(=N\O)c1ccc(O)c(OC)c1,61.2 µM (active),–
N#CC1=C(S)N(c2ccccc2)C(c2ccc(-c3ccccc3Cl)o2)NC1=O (centres undefined),–,5.31
O=c1c(O)c(-c2ccc(O)c(O)c2)oc2cc(O)ccc12,52.8 µM (active),–
COc1cc(/C=C/C(=O)OCC(=O)N(C)Cc2ccccc2)ccc1O,34.7 µM (active),–
COc1ccc(N=C2NC(=O)/C(=C/c3ccc(O)c(OC)c3)S2)cc1,24.1 µM (active),–
CC(=O)Nc1cccc2cc(O)ccc12,35.8 µM (active),–
O=C(/C=C/c1ccc(O)c(O)c1)OC(Cc1ccc(O)c(O)c1)C(=O)O (centres undefined),44.1 µM (active),–
N#CC1=C(S)N(c2ccc(F)cc2)C(c2cccs2)NC1=O (centres undefined),–,7.33
Cc1ccc(NC(=O)CN2CCN(C)CC2)cc1Br,–,20.3
COc1cc(CNc2ccc3[nH]c(=O)[nH]c3c2)ccc1OCc1c(F)cccc1Cl,inactive,–
CCCCn1c(=S)[nH]c2c(=O)n(C)c(=O)n(C)c21,15.6 µM (active),–
Cc1ccc(O)c(C=Nc2ccc3[nH]ncc3c2)c1,34.5 µM (active),–
O=[N+]([O-])c1cccc(SSc2cccc([N+](=O)[O-])c2)c1,–,5.1

SMILES,IC50,inhibition [%]
CN(C)c1ccc(N=Cc2nc(-c3ccccc3)oc2OC(=O)c2cccc(Cl)c2)cc1,–,12.6
O=C(O)c1cccc2cccc(-c3c4ccc(=O)c(O)c-4oc4c(O)c(O)ccc34)c12,–,-17.4
Oc1ccc(NC(=S)Nc2ccc(O)cc2)cc1,46.5 µM (active),–
Cn1cccc1/C=N/N1CCN(c2ccccn2)CC1,31.9 µM (active),–
Oc1ccc(C=NNc2ccccn2)c(O)c1,20.8 µM (active),–
COc1cc(/C=C2/C(=O)ON=C2c2ccccc2)ccc1O,–,22.2
Cc1c(C(=O)N/N=C/c2ccc(O)cc2)sc(=S)n1C,–,19.2
CCN(Cc1ccncc1)Cc1ccc(OC)cc1OC,–,7.38
Oc1ccc2c(ccc3[nH]cnc32)c1,42.6 µM (active),–
Brc1csc(C=Nc2ccc3c(c2)OCCOCCOCCOCCO3)c1,70.1 µM (active),–
Oc1ccc(/C=C/c2ccc3ccccc3n2)cc1,30.7 µM (active),–
CCCSC1=N/C(=C\C=C\c2ccco2)C(=O)S1,–,-4.75
COc1cc(/C=C2\SC(=Nc3ccccc3)NC2=O)cc(Cl)c1O,82 µM (active),–
O=C(CN1CCN(c2ccc(O)cc2)CC1)Nc1ccccc1C(=O)NCCc1ccccc1,32.9 µM (active),–
COc1cc(C(=S)NCc2ccccc2)cc(Br)c1O,–,17.8
CCOc1cc(/C=C2\N=C3CCCCCN3C2=O)ccc1O,55.8 µM (active),–
CC(C)N=c1scc(-c2ccco2)n1/N=C/c1ccc(O)c(O)c1,63.8 µM (active),–
CCCC(=O)NC(=S)Nc1cccc2c(O)cccc12,46.4 µM (active),–
CCOc1cc(/C=N/Nc2ncnc(Cl)c2N)ccc1O,30.7 µM (active),–
COc1cc(/C=C/C(=O)OCC(=O)Nc2cc(S(=O)(=O)N3CCCCC3)ccc2C)ccc1O,60.2 µM (active),–
CC(C)N1CCN(C(=O)c2cccc(Cl)c2)CC1,–,15.6
CCOc1cc(-c2nc3ccccc3s2)ccc1O,48.6 µM (active),–
CC(C)(C)CC(C)(C)NCC(=O)Nc1c2c(nc3ccccc13)CCC2,–,24.6

SMILES,IC50,inhibition [%]
Cc1ccc(S(=O)(=O)c2cc(Nc3ccccc3)ccc2O)cc1,68 µM (active),–
CN(C)c1nc(=NCc2cccs2)ss1,–,8.07
CN(C)/N=C/c1ccc(N2CCOCC2)cc1,60.4 µM (active),–
COc1ccc(C(=O)N2CCN(C3CCN(Cc4ccccc4)CC3)CC2)cc1OC,–,21.6
O=C(CCc1ccc(O)c(O)c1)N/N=C/c1ccc2c(c1)OCO2,–,9.28
Oc1ccc(/C=N/NC2=NCCCCC2)c(O)c1,67.6 µM (active),–
S=c1[nH]nc(Nc2ccccc2Cl)s1,51.9 µM (active),–
COc1cc(C=C2CN(C)C(=O)C2=O)ccc1O,25 µM (active),–
COc1cc(N=Nc2c(C)n(C)n(-c3ccccc3)c2=O)ccc1N,47.2 µM (active),–
CC[n+]1ccc(/C=C/c2ccc(N(C)C)cc2)c2ccccc21,47 µM (active),–
O=C(N/N=C/c1ccc(O)cc1)c1csc2ccccc12,43.1 µM (active),–
CCOc1cc(/C=N\NC(=O)CC(=O)NCCc2ccccc2)ccc1O,46 µM (active),–
CCOC(=O)c1sc(/N=C/c2c(O)ccc3ccccc23)cc1C,36 µM (active),–
COc1cc(/C=N/NC(=O)Cn2nnc3ccccc32)ccc1O,20.7 µM (active),–
CC(C)NCC(=O)Nc1c2c(nc3ccccc13)CCC2,–,22.6
CCCCCCCCCCCCCCCC[n+]1ccccc1,–,4.98
Nc1ccc(N(c2ccccc2)c2ccc(N)cc2)cc1,9.3 µM (active),–
CC(=O)N1CCN(c2ccc(NCc3cccs3)cc2)CC1,14.7 µM (active),–
COc1ccc(Br)cc1CNc1ccc(O)cc1,54 µM (active),–
COc1cc2nc(=S)n3[nH]c(CCn4nc(C)cc4C)nc3c2cc1OC,19.6 µM (active),–
COc1cccc(-c2ncc3ccccn23)c1,–,16.3
O=C(/C=C/c1ccco1)NC(=S)Nc1ccc(C(=O)O)cc1,–,-1.18
COc1ccc(NC2CCCN(C(=O)CCN3CCCC3=O)C2)cc1OC (centres undefined),–,28
